This is part of a sample that, as a whole, favours compounds with a hit. Of some 79,000 tested, about 15% had one in any assay. Activity calls are given as the source filed them. No stated cut-off is given here; in the data, active means growth inhibition above about 70%; inactive means the rest.
Legend:
[1] = NCI Yeast Anticancer Drug Screen. Data for the rad52 strain (AID 147);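 further: 0% = growth of vehicle-treated control cultures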; conditions: S. cerevisiae rad52 mutant growth inhibition, active compounds read high
Method in brief: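 Vehicle-treated cultures served as the reference for growth inhibition of compound-exposed yeast bearing a DNA repair mutation.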

[2] = NCI Yeast Anticancer Drug Screen. Data for the wt1 strain (AID 149);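 further: 0% = growth of vehicle-treated wt1 cultures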; conditions: S. cerevisiae wt1 strain (SPY 50644) growth inhibition, active compounds read high
Method in brief: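 The wt1 strain was treated with compounds, and growth was compared with vehicle-treated cultures to give inhibition.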

[3] = NCI Yeast Anticancer Drug Screen. Data for the rad50EPP+ strain (AID 151);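 further: 0% = growth of vehicle-treated control cultures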; conditions: S. cerevisiae rad50 mutant strain, active compounds read high
Method in brief: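 In this screen, rad50EPP+ yeast were exposed to compounds. Growth inhibition was scored against vehicle-treated controls.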

[4] = NCI Yeast Anticancer Drug Screen. Data for the mgt1 strain (AID 153); conditions: S. cerevisiae mgt1 mutant growth inhibition, active compounds read high
Method in brief: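 mgt1 strain exposed; growth vs vehicle control recorded as inhibition.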

[5] = NCI Yeast Anticancer Drug Screen. Data for the rad50 strain (AID 155);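 further: 0% = growth of vehicle-only cultures of the same strain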; conditions: S. cerevisiae rad50 strain growth inhibition, active compounds read high
Method in brief: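 Cells are treated with compound, grown, and their growth is then scored against vehicle-only cultures of the same repair-deficient yeast strain.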

[6] = NCI Yeast Anticancer Drug Screen. Data for the mec2-1 strain (AID 157); conditions: S. cerevisiae mec2-1 strain, active compounds read high
Method in brief: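 Vehicle-treated cultures served as reference for growth inhibition of compound-exposed mec2-1 yeast.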

[7] = NCI Yeast Anticancer Drug Screen. Data for the rad14 strain (AID 159);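 further: 0% = growth of vehicle-treated control cultures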; conditions: S. cerevisiae rad14 strain growth inhibition, active compounds read high
Method in brief: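 Readout: yeast growth inhibition, referenced to vehicle-only cultures. Strain bears a defined alteration in DNA damage repair.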

[8] = NCI Yeast Anticancer Drug Screen. Data for the sgs1 mgt1 strain (AID 161);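 further: 0% = growth of cultures given vehicle only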; conditions: S. cerevisiae sgs1 mgt1 strain, active compounds read high
Method in brief: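 Test agents were incubated with a DNA-repair-mutant yeast strain. Growth was then read and compared against vehicle-treated controls.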

[9] = NCI Yeast Anticancer Drug Screen. Data for the cln2 rad14 strain (AID 165);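 further: 0% = growth equal to vehicle treated cultures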; conditions: S. cerevisiae cln2 rad14 strain, active compounds read high
Method in brief: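 Each compound was tested on cln2 rad14 yeast. Inhibition of growth was calculated against vehicle-exposed controls.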

[10] = NCI Yeast Anticancer Drug Screen. Data for the bub3 strain (AID 167); conditions: S. cerevisiae bub3 mutant strain, active compounds read high
Method in brief: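 Part of a panel of yeast mutants defective in DNA damage repair or cell cycle regulation. Each strain is grown with compound, and inhibition is calculated relative to solvent-treated cultures.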

[11] = NCI Yeast Anticancer Drug Screen. Data for the wt2 strain (AID 169);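 further: 0% = growth of vehicle-treated yeast cultures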; conditions: S. cerevisiae wt2 strain growth inhibition, active compounds read high
Method in brief: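 Inhibition of yeast growth was determined after compound treatment, normalised to controls receiving only vehicle.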

[12] = NCI Yeast Anticancer Drug Screen. Data for the mlh1 strain (AID 171);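 further: 0% = growth of vehicle-treated control cultures of the same strain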; conditions: S. cerevisiae mlh1 strain growth inhibition, active compounds read high
Method in brief: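 Vehicle-normalised growth inhibition of a repair- or checkpoint-altered yeast strain following compound treatment.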

[13] = NCI Yeast Anticancer Drug Screen. Data for the mlh1 rad18 strain (AID 175); conditions: S. cerevisiae mlh1 rad18 strain growth inhibition, active compounds read high
Method in brief: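 Vehicle-treated cultures served as the reference for growth inhibition in a yeast strain carrying DNA damage repair alterations exposed to each compound.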

[14] = NCI Yeast Anticancer Drug Screen. Data for the rad18 strain (AID 177); conditions: S. cerevisiae rad18 mutant growth inhibition, active compounds read high
Method in brief: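 Test articles were incubated with altered yeast defective in DNA damage repair. Results are given as inhibition of growth versus vehicle.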

[15] = at 5.0 µM (retest, dose inferred, filed as 0.5)
[16] = at 50.0 µM (retest, dose inferred, filed as 5.0)

Measured: growth inhibition

CCCCNC1CCC2(SCCS2)c2[nH]c3ccccc3c21 (stereo unspecified)
active: [5]; at 50.0 µM 87.3% | [6]; at 50.0 µM 91.2% | [8]; at 50.0 µM 85.2% | [9]; at 50.0 µM 89.5% | [10]; at 50.0 µM 88.2% | [13]; at 50.0 µM 84.7%
inactive: [1]; at 1.2 µM 2% | [1]; at 3.7 µM 5% | [1]; at 11.0 µM 3% | [1]; at 33.0 µM 4% | [1]; at 100.0 µM 5% | [2]; at 1.2 µM 1% | [2]; at 3.7 µM 1% | [2]; at 11.0 µM 0% | [2]; at 33.0 µM 1% | [2]; at 100.0 µM 6% | [3]; at 1.2 µM -2% | [3]; at 3.7 µM -1% | [3]; at 11.0 µM -2% | [3]; at 33.0 µM -4% | [3]; at 100.0 µM 7% | [4]; at 1.2 µM 2% | [4]; at 3.7 µM -2% | [4]; at 11.0 µM 7% | [4]; at 33.0 µM -5% | [4]; at 100.0 µM 7% | [5]; at 1.2 µM 2% | [5]; at 3.7 µM 3% | [5]; [15] 9% | [5]; at 11.0 µM -7% | [5]; at 33.0 µM 3% | [5]; [16] 49% | [5]; at 100.0 µM 6% | [6]; at 1.2 µM 10% | [6]; at 3.7 µM -1% | [6]; [15] 4% | [6]; at 11.0 µM -2% | [6]; at 33.0 µM -4% | [6]; [16] -14% | [6]; at 100.0 µM 7% | [7]; at 1.2 µM 6% | [7]; at 3.7 µM 0% | [7]; at 11.0 µM 4% | [7]; at 33.0 µM 1% | [7]; at 100.0 µM 9% | [8]; [15] -5% | [8]; [16] 21% | [9]; [15] -7% | [9]; [16] 31% | [10]; at 1.2 µM -6% | [10]; at 3.7 µM 1% | [10]; [15] -16% | [10]; at 11.0 µM 6% | [10]; at 33.0 µM -1% | [10]; [16] 17% | [10]; at 100.0 µM 3% | [11]; at 1.2 µM 1% | [11]; at 3.7 µM 2% | [11]; at 11.0 µM 3% | [11]; at 33.0 µM 3% | [11]; at 100.0 µM 8% | [12]; at 1.2 µM 5% | [12]; at 3.7 µM -2% | [12]; at 11.0 µM 4% | [12]; at 33.0 µM -1% | [12]; at 100.0 µM 6% | [13]; [15] 1% | [13]; [16] 21% | [14]; at 1.2 µM 2% | [14]; at 3.7 µM -4% | [14]; at 11.0 µM -4% | [14]; at 33.0 µM -18% | [14]; at 100.0 µM 4%

Cn1c(-c2ccc(/C=N\N3CCN(/N=C/c4ccc(-c5c[n+]6ccccc6n5C)cc4)CC3)cc2)c[n+]2ccccc12
inactive: [1]; at 1.2 µM -56% | [1]; at 3.7 µM -61% | [1]; at 11.0 µM -48% | [1]; at 33.0 µM 23% | [2]; at 1.2 µM -9% | [2]; at 3.7 µM -13% | [2]; at 11.0 µM -4% | [2]; at 33.0 µM 28% | [3]; at 1.2 µM -36% | [3]; at 3.7 µM -26% | [3]; at 11.0 µM -27% | [3]; at 33.0 µM -9% | [3]; at 100.0 µM 6% | [4]; at 1.2 µM -30% | [4]; at 3.7 µM -10% | [4]; at 11.0 µM -27% | [4]; at 33.0 µM 38% | [5]; at 1.2 µM -15% | [5]; at 3.7 µM -16% | [5]; [15] -2% | [5]; at 11.0 µM -4% | [5]; at 33.0 µM 51% | [5]; at 50.0 µM 49% | [6]; at 1.2 µM -8% | [6]; at 3.7 µM -17% | [6]; [15] 15% | [6]; at 11.0 µM 11% | [6]; at 50.0 µM 25.4% | [7]; at 1.2 µM -31% | [7]; at 3.7 µM -36% | [7]; at 11.0 µM -16% | [7]; at 33.0 µM 17% | [8]; [15] 19% | [9]; [15] -5% | [9]; [16] 69% | [9]; at 50.0 µM 22.4% | [10]; at 1.2 µM -13% | [10]; at 3.7 µM 0% | [10]; [15] 19% | [10]; at 11.0 µM -2% | [10]; at 33.0 µM 54% | [11]; at 1.2 µM -50% | [11]; at 3.7 µM -36% | [11]; at 11.0 µM -37% | [12]; at 1.2 µM -17% | [12]; at 3.7 µM -13% | [12]; at 11.0 µM 3% | [12]; at 33.0 µM 57% | [13]; [15] 46% | [14]; at 1.2 µM -23% | [14]; at 3.7 µM -19% | [14]; at 11.0 µM -31% | [14]; at 33.0 µM 47%
active: [1]; at 100.0 µM 82% | [2]; at 100.0 µM 92% | [4]; at 100.0 µM 91% | [5]; [16] 94% | [5]; at 100.0 µM 91% | [6]; at 33.0 µM 78% | [6]; [16] 96% | [6]; at 100.0 µM 93% | [7]; at 100.0 µM 84% | [8]; [16] 95% | [8]; at 50.0 µM 72.4% | [10]; [16] 95% | [10]; at 50.0 µM 80.5% | [10]; at 100.0 µM 91% | [11]; at 33.0 µM 74% | [11]; at 100.0 µM 92% | [12]; at 100.0 µM 90% | [13]; [16] 94% | [13]; at 50.0 µM 84.3% | [14]; at 100.0 µM 87%

— PubChem BioAssay (NCI)
